# Assay results reported in the OligoGym collection.
# Molecular target: ARPC4
# Experiment: pooled miR-30 sensor sort-seq; sequence = guide strand
# Conditions: shRNA
# Note: reference of the scale not given here.
row,Sequence,sensor-assay potency score (higher = more potent)
1,TTCATCTCACTGATCTCCTTGT,0.358
2,TTGACTGACAGCTTCATCTCAC,0.494
3,TGTGTTTGTACATCTGCTCTGT,0.568
4,TGTAACAGGAGCTCTTTGCTAC,-0.241
5,TGTCGTTCCACAACCTGGGAGG,-0.878
6,AAATCTTCTCGATCTCATCAGC,-0.856
7,TTGTGTTTGTACATCTGCTCTG,0.407
8,TTTTCCTTCTCATTCCTGCTGA,0.452
9,TTCACAGCAATGCTGACCCGGA,-0.48
10,TTTGCTACTCCTGACTTCCACT,-1.07
11,TGTTTGTACATCTGCTCTGTGT,-0.895

# Molecular target: ASB15
# Experiment: as above
# Conditions: shRNA
row,Sequence,sensor-assay potency score (higher = more potent)
1,TATCTTTGAATAGCTGGTGGTA,-0.545
2,TTTATATTTTACATACTCCTGG,-0.0391
3,TATGTATCTTTGAATAGCTGGT,-0.171
4,TTAGCTGAATATCATAACTTGT,-0.69
5,TTACACAAGATGTCCATCCTGG,0.839
6,TTTTTCATCAGCTTCATCCATT,-0.484
7,TTTCACAGCAATCAGAAGGGGG,-0.119
8,TTTATTACACAAGATGTCCATC,-0.601
9,TGTATCTTTGAATAGCTGGTGG,-0.176
